In the library only some 4.3% were active in any assay of this set; here they are far more common.
HSF-1 act: increases HSF-1 driven luciferase reporter signal | NIH3T3-HGL HSF-1 luciferase reporter, MG132, 8 h; 100% = twice DMSO control signal | activation, % at 9 µM | 300,000 tested, 1.7% active | AID 504408;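 active means mean replicate activation of at least 50% with a set share of replicates each reaching 50%; inconclusive means only one of those two conditions met; inactive means mean below 50% and too few replicates reaching it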;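 further: 0% = median of the neutral control wells and 100% = twice that signal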
HSF1 inhib: HSF1 inhibition; NIH3T3-HGL HSE-luciferase, MG132-induced, luminescence 8 h; hits give low values; activity change, negative = inhibition, % at 7.5 µM (by protocol); 300,000 tested, 0.77% active;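 active means more than half of replicate wells show activity change below -50%, luminescence cut by over half; inconclusive means some wells, but at most half, below -50%; inactive means no replicate well below -50%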;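 further: luciferase reports HSF-1 transcriptional activity via heat shock element; 0% = median of DMSO wells and -100% = zero luminescence signal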
esBAF inh: inhibitors of esBAF chromatin remodeling in mouse ES cells. Bmi1-luciferase knock-in reporter, 24 h; 100% = twice the neutral-well signal. reporter increase, % at 12.5 µM. 350,000 tested, 2% active; in the data active means activation above about 40%; inconclusive means no clear call, values can overlap the other calls;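 further: 0% = median of the plate's neutral control wells and 100% = double that signal; a rise in the Bmi1 reporter signal indicates esBAF inhibition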
Wnt act: Wnt/beta-catenin pathway activation | Wnt/beta-catenin reporter cell assay, activator, plate reader | activation, % at 9.35 µM | 300,000 tested, 1.2% active | AID 743398; in the data active means activation above about 30%, passing the limit was not always enough; inconclusive means no clear call, values can overlap the other calls;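 further: 0% = neutral control wells and 100% = positive control wells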
MITF act: MITF TRPM1 promoter activation in melanoma cells; AID 588334; SK-MEL-5 TRPM1-promoter luciferase, 24 h; % of positive control, neutral wells = 0; 300,000 tested, 0.75% active; activation, % at 12.5 µM;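 active means mean activation of at least 80% with every replicate also reaching 80%; inconclusive means mean reaches 80% but some replicate falls short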;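 further: 0% = neutral control wells and 100% = parthenolide positive control wells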
SMARCA2 activ: increases SMARCA2 function in MMTV reporter cells; AID 652017; activation, % at 9.1 µM; MG213 cells, MMTV-luciferase reporter, dexamethasone, overnight; 370,000 tested, 1% active; in the data active means activation above about 7.8%;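 further: 0% = vehicle wells and 100% = reference activator wells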
* hit, by the source's call.

How did O=C(Nc1ccc(CN2CCOCC2)cc1)c1ccccc1F do in these assays?
HSF-1 act: 40; HSF1 inhib: 10; esBAF inh: 26; Wnt act: 39*; SMARCA2 activ: 2

What do the screens show for `COc1ccc(N2CCN(C(=O)CN(c3cccc(OC)c3)S(=O)(=O)c3ccccc3)CC2)cc1`?
HSF-1 act: 0; HSF1 inhib: 2; esBAF inh: 1; Wnt act: 1; MITF act: 8; SMARCA2 activ: -1

What do the screens show for `CO[C@@H]1CN(C)C(=O)c2ccc(NS(C)(=O)=O)cc2OC[C@H](C)N(C(=O)c2ccc3c(c2)OCO3)C[C@H]1C`?
esBAF inh: -4

What do the screens show for `C[C@@H]1CN([C@@H](C)CO)C(=O)c2cc(NS(=O)(=O)c3ccc(Cl)cc3)ccc2O[C@@H](C)CCCCO[C@H]1CN(C)Cc1ccc(C(F)(F)F)cc1`?
esBAF inh: -5

How did COc1ccc(N/C=C\C(=O)c2ccc(C)cc2)cc1OC do in these assays?
HSF-1 act: 1; HSF1 inhib: 5; esBAF inh: 52*; Wnt act: 6; MITF act: 57; SMARCA2 activ: 6

How did Cc1cc(C)c(S(=O)(=O)/N=C2\C=C(Nc3ccc(C(=O)O)cc3)C(=O)c3ccccc32)c(C)c1 do in these assays?
HSF-1 act: -88; HSF1 inhib: -87*; esBAF inh: 7; Wnt act: 9; MITF act: -80; SMARCA2 activ: -9

What do the screens show for `O=C(CSc1nccn1Cc1ccco1)Nc1cccc(F)c1`?
HSF-1 act: -79; HSF1 inhib: -74*; esBAF inh: -6; Wnt act: -2; MITF act: 34; SMARCA2 activ: 6

What do the screens show for `CC(C)C#Cc1cnc2c(c1)C(=O)N([C@@H](C)CO)C[C@@H](C)[C@@H](CN(C)C(=O)Cc1ccccn1)O2`?
esBAF inh: -1

How did CC(=O)Nc1sc2c(c1C#N)CCCC2 do in these assays?
HSF-1 act: 12; HSF1 inhib: -3; esBAF inh: 5; Wnt act: 1; SMARCA2 activ: -2

Results for O=C(OCc1nc2ccccc2s1)c1cnccn1 ?
HSF-1 act: 19; HSF1 inhib: 2; esBAF inh: 55*; MITF act: 42; SMARCA2 activ: 7

What do the screens show for `C#CCN1C(=O)S/C(=C\c2ccc(N3CCOCC3)cc2C)C1=O`?
HSF-1 act: 46; HSF1 inhib: 26; Wnt act: 56*; MITF act: 72; SMARCA2 activ: 2

How did Cc1ccccc1Nc1nc2ccccc2s1 do in these assays?
HSF-1 act: 31; HSF1 inhib: 18; MITF act: 19; SMARCA2 activ: 6

Results for O=C(Nc1ccc(F)cc1)Nc1ccc(Cl)cn1 ?
HSF-1 act: 22; HSF1 inhib: 9; esBAF inh: 35; MITF act: inconclusive; SMARCA2 activ: 1

How did CC1(C)CSC(=NCCc2ccccc2)N1 do in these assays?
HSF-1 act: 1; HSF1 inhib: -2; esBAF inh: 45*; Wnt act: -2; MITF act: 17; SMARCA2 activ: -1

Results for CO[C@H]1CN(C)C(=O)c2ccc(NS(C)(=O)=O)cc2OC[C@@H](C)N(Cc2nccs2)C[C@H]1C ?
esBAF inh: -1

Results for CO[C@@H]1CN(C)C(=O)c2cc(NC(=O)C3CC3)ccc2OC[C@H](C)N(Cc2ccc(F)cc2)C[C@H]1C ?
esBAF inh: 6

What do the screens show for `COc1cccc(NC(=O)C[C@H]2CC[C@H]3[C@@H](COc4ccc(NC(=O)C5CCOCC5)cc4C(=O)N3C)O2)c1`?
esBAF inh: 4

What do the screens show for `Cc1nc(NC(=O)c2ccccc2)sc1Cc1ccc2c(c1)OCO2`?
HSF-1 act: 13; HSF1 inhib: 8; esBAF inh: 53*; MITF act: 25; SMARCA2 activ: 2

Results for CC(CNC(=O)Cn1cnc2c(NCc3ccccc3)ncnc21)c1ccccc1 (stereo not given) ?
esBAF inh: -5; Wnt act: -4; MITF act: 14; SMARCA2 activ: -4

Results for COc1cccc(C(=O)CC(=O)C(=O)Nc2cccc([N+](=O)[O-])c2C)c1 ?
HSF-1 act: -5; HSF1 inhib: -4; esBAF inh: 3; Wnt act: -3; MITF act: -21; SMARCA2 activ: 2

How did O=[N+]([O-])c1ccc(NN=Cc2cccc(O)c2)nc1 do in these assays?
esBAF inh: 30; Wnt act: -3; MITF act: 72; SMARCA2 activ: -2

How did CCC(=O)N1C(C(=O)N2CCCC2)CSC1c1ccc(OC)cc1 (stereo not given) do in these assays?
HSF-1 act: -90; HSF1 inhib: -88*; esBAF inh: 2; Wnt act: -2; MITF act: -5; SMARCA2 activ: -1

What do the screens show for `COc1ccc(/C=C/C(=O)NCCCc2ccccc2)cc1`?
HSF-1 act: 62*; HSF1 inhib: 25; Wnt act: 1; MITF act: 2; SMARCA2 activ: 1

What do the screens show for `CC(=O)Nc1cc(-c2ccc(N3CCN(C)CC3)cc2)cn2c(-c3ccccc3)cnc12`?
esBAF inh: 6; Wnt act: 38*; SMARCA2 activ: 3

How did COc1ccc(S(=O)(=O)Nc2cc3c4c(oc3c3ccccc23)CCCC4=O)cc1 do in these assays?
HSF-1 act: 56*; HSF1 inhib: 39; esBAF inh: -6; MITF act: -37; SMARCA2 activ: -2

Results for O=C(C[C@H]1CC[C@@H](NC(=O)c2cnccn2)[C@H](CO)O1)NCc1ccccc1F ?
esBAF inh: -1

How did CC(C)C/C=C1\CCc2c([nH]c3ccccc23)C1=O do in these assays?
HSF-1 act: 59*; HSF1 inhib: 51; esBAF inh: 52*; Wnt act: 39*; MITF act: 62; SMARCA2 activ: 5

What do the screens show for `Cc1ccc(NC(=O)c2cccc(NC(=O)/C=C/c3ccco3)c2)cc1C`?
HSF-1 act: 73*; HSF1 inhib: 40; Wnt act: 11; MITF act: 33; SMARCA2 activ: 2

How did CO[C@@H]1CN(C)C(=O)c2ccc(NS(C)(=O)=O)cc2OC[C@@H](C)N(S(=O)(=O)CC(F)(F)F)C[C@H]1C do in these assays?
esBAF inh: 2

What do the screens show for `CCN(CC)S(=O)(=O)c1cccc(NC(=O)/C=C/c2cccc([N+](=O)[O-])c2)c1`?
HSF-1 act: -1; HSF1 inhib: 5; Wnt act: -1; MITF act: -11; SMARCA2 activ: 0

How did Cc1cc(C(=O)CSc2nncs2)c(C)n1-c1ccc2c(c1)OCO2 do in these assays?
HSF-1 act: 23; HSF1 inhib: 25; esBAF inh: 80*; MITF act: 71; SMARCA2 activ: 0
